Several values for one entry are separate records, joined by “and”; a condition that tells them apart may be missing. Equal values may be shown once. Activity calls are given as the source filed them.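 The calls were made as follows, unless noted: active = compounds whose cell count with miR-34 switched on is under 0.7 times the count with it off; inactive = the rest.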
Key:
[1] = viability loss with induced miR-34 in A549 – imaging, A549 dox-inducible miR-34, nuclei and caspase counts, primary screen (AID 1347080); conditions: A549 miR-34 inducible, Hoechst nuclei count, 48 h; also: test concentration not given here
[2] = MELAS cybrid and Rieske KO viability enhancers – cell-based, MELAS cybrids, Rieske KO mouse fibroblasts, CellTiter-Glo, primary screen (AID 1508586;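 active = mean z-score across replicates of 1.96 or higher in either the MELAS or the Rieske mutant cell line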;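 also: test concentration not given here; z relative to plate mean and SD of compound and empty wells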); conditions: low glucose
[3] = galactose survival enhancers in mitochondrial complex I cybrids – cell-based, galactose medium, ATP luminescence, primary screen (AID 1645843;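 active = z-score of at least 1.8 in each of two replicates, scored against plate mean and spread of sample wells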;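 also: positive z means more ATP and so rescue of galactose-driven cybrid death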); conditions: complex I mutant cybrid cells, 72 h, stronger effect = higher value
[4] = stronger effect = lower value, cell number ratio, induced over uninduced
[5] = measured here: relative caspase fold change +Dox/-Dox
[6] = measured here: total cells with miR-34 induction, stronger effect = lower value
[7] = measured here: total cells without miR-34 induction
[8] = MELAS cybrid survival, CellTiter-Glo 48 h, stronger effect = higher value
[9] = Rieske KO mouse fibroblast survival, CellTiter-Glo 72 h

Compound | fold change [1, 4] | fold change [1, 5] | cell count [1, 6] | cell count [1, 7] | z-score [2, 8] | z-score [2, 9] | z-score [3]
Cc1nn(C)c(C)c1-c1ccnc(N2CCCC2c2nc(-c3cccnc3)no2)n1 (stereo unspecified) | 0.869 (inactive) | 1.21 | 6880 | 7910 | -0.00142 (inactive) | 0.462 | -0.385 (inactive)
O=C(c1ccnc(Cl)c1)N1CCc2[nH]nc(C3CCC3)c2C1 | 0.923 (inactive) | 0.638 | 9170 | 9930 | -0.36 (inactive) | 0.475 | -0.4 (inactive)
CCCn1cc(-c2ccnc(NC3CCN(Cc4cccnc4)CC3)n2)c(C)n1 | 0.82 (inactive) | 2 | 3430 | 4180 | -0.647 (inactive) | 0.672 | -0.55 (inactive)
COc1ccc(CN2CCN(c3nccc(-c4cn(C)nc4C)n3)CC2=O)cc1 | 0.778 (inactive) | 1.57 | 4640 | 5960 | 4.51 (active) | 2.53 | -0.37 (inactive)
Cc1csc(CNc2nccc(-c3cn(C)nc3C)n2)n1 | 0.888 (inactive) | 0.815 | 8410 | 9480 | -0.307 (inactive) | 0.16 | -0.445 (inactive)
O=C(NCCc1ccco1)c1cc(C2CC2)[nH]n1 | 0.916 (inactive) | 1.14 | 9380 | 10200 | 0.356 (inactive) | 0.504 | -0.495 (inactive)
CN1CCN(NC(=S)Nc2ccc(S(N)(=O)=O)cc2)CC1 | 0.87 (inactive) | 0.82 | 8440 | 9700 | -0.739 (inactive) | 0.101 | 0.425 (inactive)
Fc1cccc(F)c1-c1nc2c(cnn2Cc2cccs2)[nH]1 | 0.88 (inactive) | 2.16 | 8590 | 9770 | -0.231 (inactive) | 0.598 | -0.555 (inactive)
O=S(=O)(O)CCCSc1nc2ccccc2s1 | 0.906 (inactive) | 0.489 | 8800 | 9700 | -0.268 (inactive) | -0.142 | 0.7 (inactive)
Cc1ccc(Cn2nccc2NC(=O)Cn2cc(-c3ccc(F)cc3)cn2)o1 | 0.895 (inactive) | 0.589 | 8330 | 9310 | -0.0022 (inactive) | -0.187 | 1.75 (inactive)
Cc1cccc(-n2cnc3cc(N)ccc32)c1 | 0.889 (inactive) | 1.07 | 8160 | 9170 | 1.59 (inactive) | 0.221 | 0.94 (inactive)
CC1OC(OCC2OC(Oc3c(-c4ccc(O)c(O)c4)oc4cc(O)cc(O)c4c3=O)C(O)C(O)C2O)C(O)C(O)C1O (stereo unspecified) | 0.944 (inactive) and 0.91 (inactive) | 1.42 and 0.851 | 10400 and 8400 | 11000 and 9230 | -0.328 (inactive) | -0.0914 | 0.225 (inactive)
O=c1c2nccnc2ncn1Cc1scnc1-c1ccccc1 | 0.893 (inactive) | 0.515 | 8870 | 9940 | -0.26 (inactive) | -0.294 | -0.445 (inactive)
COc1ccc(CC(N)=O)cc1 | 0.918 (inactive) | 0.564 | 8020 | 8730 | 0.385 (inactive) | 0.663 | -0.175 (inactive)
c1ccc(-c2noc(-c3cccc4cccnc34)n2)nc1 | 0.892 (inactive) | 1.13 | 7790 | 8740 | -0.283 (inactive) | 1.05 | 0.93 (inactive)
Cc1ccc(-c2noc([C@@]34CC[C@@](C)(C(=O)O3)C4(C)C)n2)cc1Cl | 0.896 (inactive) | 1.34 | 8140 | 9090 | -0.00199 (inactive) | -1.05 | -0.54 (inactive)
Nc1ccn(C2OC(CO)C(O)C2O)c(=O)n1 (stereo unspecified) | 1.14 (inactive) and 0.906 (inactive) | 0.982 and 0.86 | 2260 and 7940 | 1990 and 8760 | -0.137 (inactive) | -0.441 | -1.19 (inactive)
Cc1nc(NC(=O)NCc2cccc(C(F)(F)F)c2)nn1C | 0.922 (inactive) | 1.12 | 9110 | 9880 | 0.0413 (inactive) | 1.4 | 0.45 (inactive)

Source: PubChem BioAssay
